Assay results as given in PubChem BioAssay (EPA / NIEHS).
Some compounds were tested as several samples or in several runs, with calls that do not always agree. Activity calls are given as the source filed them. The calls were made as follows: active = hit-call score of the fitted dose curve at least 0.9, where 1 is the maximum; inactive = score below 0.9.

The molecules below were run against Paired box protein Pax-6 (Homo sapiens) (UniProt P26367) (assay: ATG_Pax6_CIS: Attagene CIS-FACTORIAL HepG2 Assay for human Paired Box 6 (PAX6) (AID 2282956)). Conditions: HepG2 CIS-FACTORIAL PAX6 reporter transcription, RNA readout; actives raise or lower the signal.
Procedure, shortened: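 Transient MRTU transfection of HepG2 → compound exposure 24 h → TriZol RNA, oligo(dT) RT → PCR, 6-FAM primer extension, HpaI cut → capillary electrophoresis; activity fitted both directions against DMSO.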

Sequence of Paired box protein Pax-6 (Homo sapiens) (P26367 whole entry, looked up): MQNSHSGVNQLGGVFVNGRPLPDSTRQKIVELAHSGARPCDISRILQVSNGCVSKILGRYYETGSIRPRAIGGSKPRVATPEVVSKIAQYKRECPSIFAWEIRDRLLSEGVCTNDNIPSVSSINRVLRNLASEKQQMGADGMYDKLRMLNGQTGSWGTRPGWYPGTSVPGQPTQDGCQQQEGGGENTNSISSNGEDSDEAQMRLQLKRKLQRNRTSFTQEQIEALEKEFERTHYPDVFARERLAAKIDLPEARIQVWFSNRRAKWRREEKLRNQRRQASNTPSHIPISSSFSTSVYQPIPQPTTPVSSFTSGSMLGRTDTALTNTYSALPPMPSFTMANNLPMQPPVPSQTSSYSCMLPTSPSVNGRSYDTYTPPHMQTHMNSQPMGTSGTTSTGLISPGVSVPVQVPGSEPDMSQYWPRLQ

Row | SMILES | outcome | AC50
1 | CC(C#N)CCC#N (configuration not stated) | inactive | 
2 | CN(C)N=O | inactive | 
3 | Cc1ccc(N)cc1Cl | inactive | 
4 | Oc1cccc2cccnc12 | inactive | 
5 | BrCCBr | inactive | 
6 | O=C(O)C(F)(F)C(F)(F)C(F)(F)C(F)(F)C(F)(F)C(F)(F)C(F)(F)C(F)(F)C(F)(F)C(F)(F)F | inactive | 30.8 µM (active)
7 | CC(C)(OO)c1ccccc1 | inactive | 
8 | CC(C)(C)c1cc(O)ccc1O |  | 124 µM (active)
9 | COP(=S)(OC)Oc1ccc(Sc2ccc(OP(=S)(OC)OC)cc2)cc1 |  | 49.2 µM (active)
10 | CC(C)c1cccc(C(C)C)c1O | inactive | 
11 | O=[N+]([O-])c1ccc(O)c([N+](=O)[O-])c1 | inactive | 
12 | COC(=O)c1sccc1S(=O)(=O)NC(=O)Nc1nc(C)nc(OC)n1 | inactive | 
13 | CC1(C)CCC(Cc2ccc(Cl)cc2)C1(O)Cn1cncn1 (configuration not stated) | inactive | 
14 | COC[C@H](C)N(C(=O)CCl)c1c(C)csc1C | inactive | 
15 | CCOC(=O)Nc1cccc(OC(=O)Nc2ccccc2)c1 | inactive | 
16 | ClCc1ccccn1 | inactive | 
17 | CCCCP(CCCC)CCCC | inactive | 
18 | O=C(Cl)c1ccc(Cl)cc1 | inactive | 
19 | CC1CN1P(=O)(N1CC1C)N1CC1C (configuration not stated) | inactive | 
20 | O=P(O)(O)CN(CP(=O)(O)O)CP(=O)(O)O | inactive | 
21 | ClCCBr | inactive | 
22 | Oc1ccc(-c2ccccc2)cc1 |  | 100 µM (active)
23 | CCOP(=O)(CN(CCO)CCO)OCC | inactive | 
24 | CC(C)c1ccc(CO)cc1 | inactive | 
25 | C[C@]12CCC(=O)C[C@@H]1CC[C@@H]1[C@@H]2CC[C@]2(C)[C@@H](O)CC[C@@H]12 | inactive | 
26 | ClC1(Cl)C2(Cl)C3(Cl)C4(Cl)C(Cl)(Cl)C5(Cl)C3(Cl)C1(Cl)C5(Cl)C24Cl (configuration not stated) | inactive | 
